Source: PubChem (National Center for Advancing Translational Sciences (NCATS))
Compounds with a hit are over-represented: about 2.4% of the library has one in this group of screens.
D2 PAM-1 – human D2 receptor positive allosteric modulation; potentiation, % (no concentration beside the values); DiscoveRx D2 beta-arrestin cells, luminescence, 90 min; 100% = 57 uM dopamine signal; AID 624464; P14416; 0.23% of 360,000 active; in the data active means potentiation above about 50%; inconclusive means mostly about 30% to 49%
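PathHunter D2 cells, attached overnight at 37 deg C, received compound in DMSO plus dopamine at EC20 (50 nM final) for 90 min at 37 deg C. Beta-arrestin recruitment was read as luminescence after 1 h with detection reagent at ambient temperature.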
D2 ag-1 – human D2 receptor agonism in beta-arrestin assay; AID 624465; DiscoveRx PathHunter D2 beta-arrestin, luminescence, 90 min; 100% = 57 uM dopamine signal; activation, % (no concentration beside the values); 0.084% of 360,000 active; P14416; in the data active means activation above about 40%; inconclusive means between about 15% and that limit
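DiscoveRx PathHunter D2 beta-arrestin cells (2,100/well) attached overnight, then compound-stimulated 90 min at 37 C in HBSS/10 mM HEPES/0.1% Tween-20 buffer; beta-galactosidase complementation read by luminescence after 1 h at ambient temperature. Dopamine 57 uM final (EC100) as control.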
D2 antag – antagonists of human D2 dopamine receptor; 2% of 340,000 active; P14416; HEK293 TREx D2 cells, calcium flux, dopamine EC80; inhibition, % at 10 µM; in the data active means inhibition above about 30%; inactive means below that, where a call was filed; further: 0% is about no effect
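Cells plated overnight at 30 C with tetracycline; no-wash calcium dye, 30–90 min RT; 10 s baseline; compound pinned; 180 s read; EC80 dopamine added; another 180 s read.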
D2 PAM-2 – D2 dopamine receptor (human) potentiation; P14416; HEK293 T-REx D2, calcium flux, EC20 dopamine potentiation; potentiation, % at 10 µM; 0.34% of 340,000 active;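 active means potentiation over 3 SD above the plate norm, cut at about 30% in these data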; further: 0% is about no effect
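Tetracycline-induced HEK293 T-REx cells force-coupled to calcium signalling expressed D2; compounds were pin-added after a 10 s baseline, read kinetically 180 s, then an EC20 dopamine challenge followed with a further 180 s calcium read.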
D2 ag-2 – agonists of human D2 dopamine receptor; P14416; HEK293 T-REx D2 cells, calcium flux agonist mode; activation, % at 2 µM; 0.53% of 340,000 active;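 active means activation over 3 SD above normal in the single-dose calcium agonist read, cut at about 30% in these data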; further: 0% is about no effect
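Calcium-flux readout, 1 cycle/sec over 180 s following compound pin transfer, in inducible HEK293 Trex D2 cells (force-coupled); dopamine controls included. Positive calcium responses during this window marked compounds as potential agonists.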
D3 ag – confirmation of human D3 dopamine receptor agonists, beta-arrestin | shares compounds with D2 ag-2 | DiscoveRx D3 beta-arrestin cells, luminescence, 90 min | Potency, µM (doses to about 76.9 µM), for the others: top-dose activation, actives largely listed as activators | 4% of 2,300 active;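 further: potency means the concentration at half of the fitted maximal effect; 100% = dopamine control response; nearly all actives have a fitted effect of over 70% in size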
Target sequence (P35462 whole entry, looked up): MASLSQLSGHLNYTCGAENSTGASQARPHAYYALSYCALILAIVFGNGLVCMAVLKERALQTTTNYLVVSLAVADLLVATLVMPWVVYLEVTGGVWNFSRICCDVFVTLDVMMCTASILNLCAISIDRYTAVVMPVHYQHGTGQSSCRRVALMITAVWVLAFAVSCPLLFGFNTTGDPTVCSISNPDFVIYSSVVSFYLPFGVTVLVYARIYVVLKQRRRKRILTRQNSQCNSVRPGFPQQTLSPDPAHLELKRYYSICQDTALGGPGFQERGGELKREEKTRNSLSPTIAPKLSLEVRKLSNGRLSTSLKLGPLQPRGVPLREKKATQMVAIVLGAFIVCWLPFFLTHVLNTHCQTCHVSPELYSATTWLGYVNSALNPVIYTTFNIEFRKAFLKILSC
D2 ag-3 – activates human D2 dopamine receptor in D3 counterscreen; shares compounds with D2 ag-2; DiscoveRx PathHunter D2 beta-arrestin, luminescence, 90 min; response scale: percent relative to full dopamine signal; Potency, µM (titrated, usually from 76.9 µM), for inactives: at the top dose activation, usual class: activators; 5.9% of 2,300 active; AID 720507; further: potency means the concentration at half of the fitted maximal effect; % of control where 0% means no effect; nearly all actives have a fitted effect of over 70% in size
* hit, by the source's call. Unless noted, the call rests on the fitted dose curve; in most records, active means well fitted activation curve with a large enough effect; inconclusive means small, poorly fitted or top-dose-only effect; inactive means flat fitted curve, though single readings scatter.

For COCCCn1c(SCC(=O)NC2CCS(=O)(=O)C2)nnc1-c1ccc(Cl)cc1 (stereo not given) the results were D2 PAM-1 -1, D2 ag-1 -4, D2 antag -6, D2 PAM-2 4, D2 ag-2 0, D3 ag -3% and D2 ag-3 -2%.
For Cc1ccc(-c2c(C(=O)N/N=C/c3cccs3)nnn2-c2nonc2N)cc1 the results were D2 PAM-1 -2, D2 ag-1 2, D2 PAM-2 16, D3 ag -3% and D2 ag-3 -2%.
Screening CC(C)(C)OC(=O)N1CCC(c2c(C(=O)N3CCN(C(=O)c4ccco4)CC3)cnn2-c2ccccc2Cl)CC1 returned D2 ag-2 1.
For S=C(Nc1ccc(Br)cc1Cl)N1CCN(c2ccccn2)CC1 the results were D2 PAM-1 -16, D2 ag-1 2, D2 antag -6, D2 PAM-2 -13, D2 ag-2 57*, D3 ag 5% and D2 ag-3 27%.
For O=c1cc(N2CCN(c3ccc(F)cc3)CC2)[nH]c(=O)n1-c1cccc(Br)c1 the results were D2 PAM-2 7 and D2 ag-2 0.
For CC(C)(C)OC(=O)N1CCC(NC(=O)c2[nH]cnc2C(=O)Nc2ccc(Cl)cc2)CC1 the results were D2 PAM-1 -16, D2 ag-1 -1, D2 antag 1, D2 PAM-2 6, D2 ag-2 1, D3 ag -2% and D2 ag-3 -2%.
Screening Cc1ccc(C(=O)NCC(=O)NCC(=O)OCC(=O)c2ccc(F)cc2)cc1 returned D2 PAM-1 -5, D2 ag-1 0, D2 antag 6, D2 PAM-2 -20, D2 ag-2 49*, D3 ag -6% and D2 ag-3 -5%.
For CN(C)S(=O)(=O)c1cc(NC(=O)CN2CCN(c3ccccc3F)CC2)ccc1Cl the results were D2 PAM-1 5, D2 ag-1 inconclusive, D2 antag 53*, D2 PAM-2 -11, D2 ag-2 54*, D3 ag inconclusive and D2 ag-3 inconclusive.
COc1ccc(NC(=O)Cn2nc(-c3ccncc3)ccc2=O)cc1Cl was read as D2 PAM-2 4 and D2 ag-2 -1.
For CCOC(=O)c1c(C)oc2c1c1c(c3ccccc32)OCN(CCCC(=O)O)C1 the results were D2 PAM-1 6, D2 ag-1 4, D2 antag -5, D2 PAM-2 9 and D2 ag-2 0.
Oc1ccc(Cl)cc1C=NCCc1ccccc1 was read as D2 PAM-1 -7, D2 ag-1 10, D2 antag 24, D2 PAM-2 -16, D2 ag-2 43*, D3 ag inconclusive and D2 ag-3 17%.
`Cc1ccc(C)c(N2CCN(C(=O)Cn3ncc4c(=O)oc5ccccc5c43)CC2)c1` gave D2 PAM-2 -17 and D2 ag-2 0.
CN(C)/C=C/C(=O)c1nn(-c2ccc(F)cc2)ccc1=O was read as D2 PAM-1 -18, D2 ag-1 -2, D2 antag -2, D2 PAM-2 -5 and D2 ag-2 0.
Screening COc1ccccc1NS(=O)(=O)c1cc(C(=O)NC2CCN(Cc3ccccc3)CC2)ccc1C returned D2 PAM-1 -3 and D2 ag-1 10.
`CCc1nc2ccc(C(=O)NCc3ccc(N(C)C)cc3)cc2nc1CC` gave D2 PAM-2 -10 and D2 ag-2 0.
